An excerpt weighted towards active compounds, which were near 19% of everything screened.
TDP1 cell CPT: DT40-hTDP1 cell growth loss with CPT | Potency, µM (top dose mostly 46.2 µM), for the others: at the top dose activity change, negative = growth inhibition, actives largely listed as inhibitors | 420,000 compounds, 12% hits | chicken DT40 Tdp1-/-;hTDP1 cells + 20 nM CPT, ATP luminescence, 48 h; further: nearly all actives have a fitted effect of over 55% in size
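Chicken DT40 Tdp1-/- cells complemented with human TDP1, 400 cells/well, exposed to compounds plus 20 nM camptothecin for at least 48 h at 37 C; viability read as ATP content by CellTiter-Glo luminescence.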
HT1080-NT tox: kills 2HG-producing HT-1080-NT fibrosarcoma cells; HT-1080-NT fibrosarcoma viability, CellTiter-Glo ATP luminescence, 48 h; Potency, µM (series often up to 46.1 µM), for the others: top-dose activity, negative = less viability, usual class: cytotoxic; 360,000 compounds, 1.6% hits; AID 686970;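 further: NT is the 2HG producing partner of a matched IDH1 knockdown line; 0% = DMSO-treated cells and -100% = media-only wells without cells; nearly all actives have a fitted effect of over 55% in size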
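Viability by CellTiter-Glo luminescence after 48 h compound exposure at 37C of HT-1080-NT cells (750/well, RPMI, 5% FBS). % activity scaled between DMSO wells and medium-only wells, then curve-fitted and categorized by curve class.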
KB-V1 cytotox: KB-V1 MDR subline cytotoxicity; KB-V1 MDR cells viability, CellTiter-Glo, 72 h; Potency, µM (series often up to 46.1 µM), most hits filed as cytotoxic; 400,000 compounds, 3.4% hits; further: nearly all actives have a fitted effect of over 60% in size
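KB-V1 cells (P-gp-expressing MDR subline of KB-3-1) in phenol-red-free DMEM with 10% FBS were exposed to library compounds over a concentration series for 72 h at 37 degrees C. Viability read by CellTiter-Glo luminescence; concentration-effect curves fitted after normalization.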
HT1080 IDH1KD tx: HT-1080 IDH1 knockdown cell toxicity (counter line); HT-1080 IDH1 knockdown viability, ATP luminescence, 48 h; Potency, µM (titrated, usually from 46.1 µM), for inactives: at the top dose activity, negative = toxicity, most hits filed as cytotoxic; 360,000 compounds, 2% hits;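 further: 0% = DMSO wells and -100% = cell-free medium wells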
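Using the IDH1-knockdown HT-1080 line run in the same batch and compound series as the NT line, viability after 48 h at 37 °C was determined by CellTiter-Glo luminescence and expressed as % activity.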
TDP1 cell noCPT: qHTS for Inhibitors of human tyrosyl-DNA phosphodiesterase 1 (TDP1): qHTS in cells in absence of CPT | DT40 Tdp1-/- hTDP1 cells, no CPT, ATP luminescence, 48 h | Potency, µM (highest dose often 46.2 µM), for the others: at the top dose activity change, negative = growth inhibition, most hits filed as inhibitors | 420,000 compounds, 15% hits | AID 686978, 2013; further: nearly all actives have a fitted effect of over 55% in size
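No-CPT arm: Tdp1-/-;hTDP1 DT40 cells (400/well) plus compounds, incubated ≥48 hr at 37 °C. Readout CellTiter-Glo luminescence.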
KB-3-1 cytotox: KB-3-1 parental cell cytotoxicity; AID 1347075; KB-3-1 viability, CellTiter-Glo ATP luminescence, 72 h; 400,000 compounds, 1.4% hits; Potency, µM (highest dose often 46.1 µM), usual class: cytotoxic; further: nearly all actives have a fitted effect of over 60% in size
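Viability of parental KB-3-1 cells, measured by CellTiter-Glo luminescence, followed a 72 h incubation at 37 °C with pinned compounds in phenol-red-free DMEM containing 10% FBS.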
* marks the source's active call; other numbers are inactive results; i = inactive; ? = inconclusive; · = not tested or not shown; [ ] = another dose, or the depositor's remark. The call rests on the fitted dose curve; in most records, active means well fitted curve in the direction sought with a large enough effect; inconclusive means small, poorly fitted or top-dose-only effect, or another doubt; inactive means no such curve, though single readings can be large; an effect the other way counts as inactive or inconclusive. Unless noted, on the % scale 0 is the no-effect control and ±100 the full control effect; potency means the concentration at half of the fitted maximal effect.

SMILES	TDP1 cell CPT	HT1080-NT tox	KB-V1 cytotox	HT1080 IDH1KD tx	TDP1 cell noCPT	KB-3-1 cytotox
Cn1c(=O)c2c(nc(Br)n2Cc2ccc3ccccc3c2)n(C)c1=O	21µM*	?	2.6µM*	-28%	?	7.3µM*
Cc1ccc(S(=O)(=O)N2CCCC(C(=O)NCCc3ccccc3)C2)cc1 (stereo unspecified)	-28%	-8%	i	20%	-25%	i
CN1C(=O)/C(=C/c2cc(N=Nc3ccccc3)ccc2O)SC1=S	?	1%	i	17%	23µM*	i
CN(C(=O)c1cccc(NC(=O)Cc2cccc(NC(=O)C3CCCN(C(=O)c4ccccc4)C3)c2)c1)C1CC1 (stereo unspecified)	-12%	12%	i	9%	?	i
COc1ccc(S(=O)(=O)CCC(=O)N2CCN(c3cccc(Cl)c3)CC2)cc1	18µM*	8%	i	4%	10µM*	i
O=C(Cn1cnc2c(NCc3ccccc3)ncnc21)NCC1CCCO1 (stereo unspecified)	-18%	5%	i	5%	-18%	i
CCOc1cc(NC(=O)c2ccco2)c(OCC)cc1NC(=O)Cc1ccc(OC)c(OC)c1	?	-3%	?	-2%	8.2µM*	i
CCCn1c(/N=C/c2c[nH]c3ccccc23)nc2ccccc21	-17%	-8%	i	?	-8%	i
CCOC(=O)c1[nH]c(C)c(CCC(=O)Nc2cc(C)ccc2OC)c1C	-28%	·	i	·	?	i
COc1ccc(/C=C/c2nc(C#N)c(N3CCN(c4ccccc4)CC3)o2)cc1OC	-12%	·	·	·	-12%	·
COc1ccc(NC(=O)c2nc(-c3ccc(C)cc3)n3c2CCCCC3)c(OC)c1	6%	·	i	·	-20%	i
CN(Cc1ccccc1)C(=O)[C@@H]1CCCN1C(=O)[C@@H]1CCCN1C(=O)c1ccc(Cl)cc1	-22%	16%	i	?	-24%	i
COc1cc(OC)cc(C(=O)Nc2ccccc2S(=O)(=O)N2CCCC2OC(C)=O)c1 (stereo unspecified)	?	3%	i	-12%	?	i
COC(=O)c1nn(-c2ccccc2)nc1-c1nn(-c2ccccc2)nc1C(=O)OC	?	0%	i	-4%	16µM*	?
CNC(=S)NN=C(C)c1ccc(OC)cc1O	0.016µM*	16%	?	25%	0.012µM*	?
CC(C)(C)c1ccc(COn2c(=O)c(-c3ccco3)[n+]([O-])c3ccccc32)cc1	-6%	8%	i	2%	5%	i
CCOc1ccccc1C1Nc2ccccc2-c2nnc(SCc3ccccc3)nc2O1 (stereo unspecified)	?	·	i	·	?	i
CC(=O)c1ccc(N2CCN(C(=O)CCS(=O)(=O)c3ccc(C)cc3)CC2)cc1	?	10%	i	-2%	15µM*	i
COc1ccc(NC(C)=O)cc1S(=O)(=O)N(C)Cc1c(C)nn(-c2ccccc2)c1C	6%	-2%	i	-1%	5%	i
COC(=O)c1cnc(N)s1	-10%	-2%	i	1%	-12%	i
COc1cccc(-c2ccc3c(N)c(C(=O)c4ccc(Br)cc4)sc3n2)c1	15µM*	·	i	·	15µM*	?
CCOC(=O)c1cnc(SCC(=O)Nc2cc(OC)cc(OC)c2)nc1N	8.2µM*	-28%	2.3µM*	?	8.2µM*	?
Cc1cc(NC(=O)C(=O)NCCN2CCN(C(=O)c3cccs3)CC2)ccc1Br	?	0%	i	0%	?	i
O=S(=O)(c1ccc(-c2csc(=Nc3ccc(OC(F)(F)Cl)cc3)n2CCCO)cc1)N1CCCC1	2.9µM*	·	·	·	2.3µM*	·
COc1cc(NC(=O)CCc2c(C)nn(-c3ccc(N4CCCCC4)nn3)c2C)cc(OC)c1OC	21µM*	·	·	·	?	·
SMILES	TDP1 cell CPT	HT1080-NT tox	KB-V1 cytotox	HT1080 IDH1KD tx	TDP1 cell noCPT	KB-3-1 cytotox
COc1cc(C(O)c2nc(-c3ccc4ccccc4c3)cs2)ccc1F (stereo unspecified)	23µM*	23µM*	?	?	21µM*	i
Cc1ccccc1C(=O)N1CCN(CCNC(=O)C(=O)Nc2ccc(Br)cc2)CC1	15µM*	0%	?	-3%	?	i
COc1cc(C)c(S(=O)(=O)NCCCn2ccnc2)cc1C	15µM*	0%	i	-1%	18µM*	i
Cc1cccc(NC(=O)N2CCC(N3CCN(Cc4ccccc4)C(=O)C3=O)CC2)c1C	-21%	·	?	·	12%	i
COc1ccc(N(C)S(=O)(=O)c2cccc(C(=O)Nc3ccc(-n4cnnn4)cc3)c2)cc1	18µM*	-2%	?	-28%	18µM*	i
COc1ccc(S(=O)(=O)N2CCN(CC(=O)Nc3c(C)n[nH]c3C)CC2)cc1OC	10%	-4%	i	-5%	2%	i
O=C(Cn1ccc(=O)[nH]c1=O)NCCO	-2%	20%	i	18%	-13%	i
CCCCCCCN(CCCCCCC)c1ccc(/C=C/c2ccnc3ccccc23)cc1	-22%	·	?	·	-15%	i
CCCC(O)(CCC)C(=O)NN(C(=O)CCl)c1ccccc1	12µM*	?	i	?	10µM*	i
Cc1ccc(C)c(NS(=O)(=O)c2ccc(-c3cnc(C4CC4)o3)cc2)c1	0.0058µM*	0.1µM*	0.33µM*	0.16µM*	0.0052µM*	?
CCc1cccc(CC)c1NC(=O)CSc1nc2ccc(N3C(=O)C4C(C3=O)[C@H]3C=C[C@@H]4C3)cc2s1 (stereo partly specified)	?	2%	i	26µM*	8.2µM*	i
O=C(COC(=O)c1ccccc1C(=O)c1ccc(Cl)c([N+](=O)[O-])c1)NC1CC1	18µM*	6.5µM*	i	4.6µM*	16µM*	8.2µM*
Cc1ccc(O)c(N)c1	?	?	i	-29%	23µM*	i
O=c1c2cccc3c2c(nn1CN1CCOCC1)-c1ccccc1-3	?	-24%	1.6µM*	?	21µM*	4.1µM*

High-throughput results: PubChem, National Center for Advancing Translational Sciences (NCATS)
